Pf Dd2 growth = P. falciparum Dd2 growth inhibitors, primary screen, SYBR Green fluorescence, single dose replicates; 72 h; stronger effect = lower value; AID 1159554, 2015; activity change, % at 10 µM; hit rate 2.3% among 94,000; in the data active = activity change below about -80%; inconclusive = no clear call, values can overlap the other calls
C diff HTS = C. difficile growth inhibitors, primary screen, HTS. Clostridium difficile clinical isolate growth, OD600, 24 h; stronger effect = lower value. growth activity, negative = inhibition, % at 16 µg/mL (by protocol). hit rate 0.25% among 86,000. AID 1259249, 2017;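 active = mean growth activity at or below -80% and every replicate also at or below -80%; inconclusive = mean at or below -80% but some replicate above -80%; inactive = mean growth activity above -80%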;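 note: 0% = DMSO wells and -100% = levofloxacin 16 µg/mL wells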
T cruzi growth-1 = T. cruzi intracellular proliferation inhibitors, primary screen, cell-based, beta-gal Tulahuen parasites, NIH3T3 host, luminescence | AID 624255, 2012 | hit rate 5.9% among 77,000 | inhibition, % at 8.34 µM | T. cruzi beta-gal in NIH3T3, GalScreen luminescence, 90 h;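 active = mean inhibition above about 93%, with at least 55% of replicates each passing it, limit read from the data, passing the limit was not always enough; inconclusive = only one of those two conditions holds; inactive = neither condition holds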
T cruzi growth-2 = T. cruzi intracellular proliferation inhibitors, confirmation, cell-based, NIH3T3 host, beta-gal parasite, luminescence, cherry-pick | inhibition, % at 8.35 µM | shares compounds with T cruzi growth-1 | hit rate 72% among 5,600 | T. cruzi beta-gal in NIH3T3, GalScreen luminescence, 90 h;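 active = mean replicate inhibition above about 95% and at least 55% of replicates individually reaching it, limit read from the data; inconclusive = only one of the two criteria is met; inactive = neither criterion is met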
T cruzi growth-3 = inhibitors of intracellular T. cruzi replication, confirmation, NIH3T3 host cells, beta-gal parasites, cherry-pick, set 2 | shares compounds with T cruzi growth-1 | T. cruzi beta-gal in NIH3T3, GalScreen luminescence, 90 h | inhibition, % at 2.09 µM | hit rate 21% among 5,600 | AID 651740, 2012;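 active = mean inhibition above about 95%, with at least 55% of replicates also reaching it, limit read from the data; inconclusive = meets just one of the two conditions; inactive = meets neither condition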;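 note: plate controls were neutral control median for no effect and positive control median for full effect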
3T3 cytotox = cytotoxicity in mouse NIH/3T3 fibroblasts, confirmation, cytotoxicity control for T. cruzi proliferation inhibitor project, cell-based, cherry-pick, single point. shares compounds with T cruzi growth-1. NIH/3T3 viability, CellTiter-Glo ATP luminescence, 90 h. cytotoxicity (signal decrease), % at 8.35 µM. hit rate 14% among 5,600. AID 651742, 2012;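 active = mean signal decrease across replicates above about 35% based on untreated-well scatter, with enough replicates individually passing, limit read from the data; inconclusive = no rule stated though some were filed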;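 note: 0% = median of neutral control wells and 100% = median of positive control wells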
NIH3T3 tox 2 = NIH/3T3 fibroblast cytotoxicity, confirmation, cytotoxicity control, cell-based, cherry-pick, single point, set 2 | shares compounds with T cruzi growth-1 | NIH/3T3 viability, CellTiter-Glo ATP luminescence, 90 h | inhibition, % at 24.9 µM | hit rate 56% among 5,600 | AID 651744, 2012;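 active = mean loss of cell viability signal at or above a set limit, and enough replicates individually reaching it; inconclusive = meets only the mean limit or only the replicate share; inactive = meets neither condition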;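 note: 0% = median of neutral control wells and 100% = median of positive control wells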
* marks the source's active call; other numbers are inactive results; ? = inconclusive; . = no result given. Only some compounds are listed: those with a hit (about 6.7% of all), similar ones and a draw of the others.

SMILES	Pf Dd2 growth	C diff HTS	T cruzi growth-1	others
C[C@H](CO)N1C[C@H](C)[C@@H](CN(C)S(=O)(=O)c2ccccc2)Oc2ccc(NC(=O)Nc3cccc4ccccc34)cc2C1=O	-3	-6	41
CCCNC(=O)N1[C@H](C#N)[C@H](c2ccc(-c3cccc(OC)c3)cc2)[C@@H]1CO	?	14	99*	T cruzi growth-2=90;T cruzi growth-3=112*;3T3 cytotox=-28;NIH3T3 tox 2=40*
N#Cc1ccc(-c2ccc3c(c2)[C@H]2[C@H](CCN2C(=O)c2ccccc2F)[C@H](CO)N3)cc1	-7	2	88
COc1ccc(NC(=O)Nc2ccc3c(c2)C(=O)N([C@H](C)CO)C[C@H](C)[C@@H](CN(C)Cc2ccc4c(c2)OCO4)OCCCC[C@@H](C)O3)cc1	-65	9	54
CC(C)CC#Cc1cnc2c(c1)C(=O)N([C@@H](C)CO)C[C@@H](C)[C@H](CN(C)S(=O)(=O)c1ccccc1)O2	-22	-10	78
COc1ccc(CN(C)C[C@H]2OCCCC[C@@H](C)Oc3ccc(NC(=O)Nc4ccc5c(c4)OCO5)cc3C(=O)N([C@@H](C)CO)C[C@@H]2C)cc1	-57	.	94
COc1ccc(CN(C)C[C@@H]2OCCCC[C@@H](C)Oc3ccc(NC(=O)Nc4ccc5c(c4)OCO5)cc3C(=O)N([C@H](C)CO)C[C@@H]2C)cc1	38	.	102*	T cruzi growth-2=111*;T cruzi growth-3=11;3T3 cytotox=11;NIH3T3 tox 2=23
N#Cc1cccc(-c2ccc([C@H]3[C@@H](CO)N4CCCCN(C(=O)Nc5cccc(F)c5)C[C@@H]34)cc2)c1	5	9	123*	T cruzi growth-2=105*;T cruzi growth-3=89;3T3 cytotox=4;NIH3T3 tox 2=-2
Cc1ccc(S(=O)(=O)N(C)C[C@H]2OCCCC[C@H](C)Oc3ccc(NC(=O)Nc4ccc(C(F)(F)F)cc4)cc3C(=O)N([C@H](C)CO)C[C@H]2C)cc1	-74	3	.
C[C@H](CO)N1C[C@H](C)[C@H](CN(C)C)Oc2cc(C#CC3(O)CCCC3)ccc2S1(=O)=O	-1	0	48
CCCN1C[C@H](C)[C@H](OC)CN(C)C(=O)c2ccc(NC(=O)c3cccc(OC)c3)cc2OC[C@H]1C	3	0	-15
O=C(Nc1ccccc1)N1CCCCN2[C@H](CO)[C@@H](c3ccc(C#CC4CC4)cc3)[C@@H]2C1	-9	18	86
C[C@H](CO)N1C[C@H](C)[C@@H](CN(C)Cc2ccc(C(F)(F)F)cc2)OCc2cn(nn2)CCCC1=O	-5	-4	49
C[C@@H]1CN([C@@H](C)CO)C(=O)c2cccc(NS(=O)(=O)c3cn(C)cn3)c2O[C@@H]1CN(C)Cc1ccc(C(F)(F)F)cc1	6	0	25
CCC(=O)N(C)C[C@H]1Oc2cc(C#CCC(C)C)ccc2S(=O)(=O)N([C@H](C)CO)C[C@@H]1C	-11	-2	55
C[C@H]1CN([C@@H](C)CO)C(=O)c2cc(NC(=O)Nc3cccc4ccccc34)ccc2O[C@@H]1CN(C)Cc1ccc(C(F)(F)F)cc1	12	-3	87*	T cruzi growth-2=109*;T cruzi growth-3=44;3T3 cytotox=13;NIH3T3 tox 2=11
CCC(=O)N(C)C[C@H]1[C@H](c2ccc(-c3cccnc3)cc2)[C@@H](CO)N1C(C)=O	9	-7	55
COc1ccc(CN(C)C[C@H]2Oc3c(NC(=O)c4nc5ccccc5s4)cccc3C(=O)N([C@H](C)CO)C[C@@H]2C)cc1	-17	-5	?	T cruzi growth-2=90;T cruzi growth-3=74;3T3 cytotox=3;NIH3T3 tox 2=11
COC(=O)C[C@H]1CC[C@H]2[C@@H](COc3ccc(NC(=O)c4cncs4)cc3C(=O)N2C)O1	10	-10	21
CC(C)NC(=O)N(C)C[C@H]1Oc2cc(-c3ccccc3)ccc2S(=O)(=O)N([C@H](C)CO)C[C@H]1C	13	-7	56
COc1ccc2c3c(n(C)c2c1)[C@H](CO)N(C(=O)CN1CCOCC1)CC31CN(C(=O)C2CC2)C1	-18	-2	.
CO[C@@H]1CC[C@H]2CCN(C)C(=O)[C@@H](C)N(C)C(=O)c3cc(C#N)ccc3OC[C@@H]1O2	.	13	9
